Compound activity deposited in PubChem BioAssay by several laboratories.
This is a sample that favours compounds with a hit; in the whole collection about 3.8% have one here.
Cardio protect: myocardial damage modulation in H9c2 cells | H9c2 cardiomyocytes, H2O2 injury protection, ATPLite, 2 h | protection from H2O2 cell death, % at 20 µM | 0.63% of 360,000 active;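 active = compounds giving at least 50% protection of heart cells from peroxide-induced death in the single-dose screen, raw or plate-pattern-corrected value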;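 also: 0% = DMSO wells with peroxide and 100% = DMSO wells without peroxide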
SUMO Mot1 rescue: inhibitors of SUMOylation pathway: yeast Mot1-301 growth rescue | 1% of 320,000 active | growth rescue, % at 18.8 µM | S. cerevisiae Mot1-301 growth rescue, ATP luminescence, 38.5C; percent above DMSO median, 100 means doubled;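 active = every valid replicate shows activation above 250% relative to neutral control wells; inactive = the rest, any valid replicate at or below 250%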;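 also: OY570 slx delta 5 strain wells were the positive control but not used for scaling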
MPTP inh: blocks calcium-induced mitochondrial swelling; isolated mouse mitochondria, Ca2+ swelling absorbance, 30 min; inhibition, % at 10 µM; 1.4% of 360,000 active;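 active = inhibition of 50% or more, scaled per plate between neutral and stimulator controls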;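 also: 0% = DMSO wells given calcium and 100% = 1 mM EGTA wells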
Yeast superoxide: lowers age-related superoxide in aged yeast cells; S. cerevisiae aged cells, superoxide DHE fluorescence; active compounds read low; superoxide response (% of plate mean), % at 10 µM; 0.18% of 330,000 active;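 active = superoxide response under a set limit, about three screen SD below normal, cut at about 65% in these data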;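 also: yeast aged for seven days with compound at 30 °C before DHE staining; 100% = average MFI of all compound-treated wells on the plate with controls excluded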
FAS TE block: FAS thioesterase (human) inhibition; recombinant FAS-TE, OMFH fluorogenic substrate, fluorescence endpoint; inhibition, % at 15 µM; 0.67% of 360,000 active; AID 602261;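 active = compounds whose normalised, plate-corrected inhibition of enzyme fluorescence in the single-dose primary screen is 50% or more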;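 also: 0% = DMSO with enzyme and 100% = substrate without enzyme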
Target sequence (P49327 whole entry, looked up): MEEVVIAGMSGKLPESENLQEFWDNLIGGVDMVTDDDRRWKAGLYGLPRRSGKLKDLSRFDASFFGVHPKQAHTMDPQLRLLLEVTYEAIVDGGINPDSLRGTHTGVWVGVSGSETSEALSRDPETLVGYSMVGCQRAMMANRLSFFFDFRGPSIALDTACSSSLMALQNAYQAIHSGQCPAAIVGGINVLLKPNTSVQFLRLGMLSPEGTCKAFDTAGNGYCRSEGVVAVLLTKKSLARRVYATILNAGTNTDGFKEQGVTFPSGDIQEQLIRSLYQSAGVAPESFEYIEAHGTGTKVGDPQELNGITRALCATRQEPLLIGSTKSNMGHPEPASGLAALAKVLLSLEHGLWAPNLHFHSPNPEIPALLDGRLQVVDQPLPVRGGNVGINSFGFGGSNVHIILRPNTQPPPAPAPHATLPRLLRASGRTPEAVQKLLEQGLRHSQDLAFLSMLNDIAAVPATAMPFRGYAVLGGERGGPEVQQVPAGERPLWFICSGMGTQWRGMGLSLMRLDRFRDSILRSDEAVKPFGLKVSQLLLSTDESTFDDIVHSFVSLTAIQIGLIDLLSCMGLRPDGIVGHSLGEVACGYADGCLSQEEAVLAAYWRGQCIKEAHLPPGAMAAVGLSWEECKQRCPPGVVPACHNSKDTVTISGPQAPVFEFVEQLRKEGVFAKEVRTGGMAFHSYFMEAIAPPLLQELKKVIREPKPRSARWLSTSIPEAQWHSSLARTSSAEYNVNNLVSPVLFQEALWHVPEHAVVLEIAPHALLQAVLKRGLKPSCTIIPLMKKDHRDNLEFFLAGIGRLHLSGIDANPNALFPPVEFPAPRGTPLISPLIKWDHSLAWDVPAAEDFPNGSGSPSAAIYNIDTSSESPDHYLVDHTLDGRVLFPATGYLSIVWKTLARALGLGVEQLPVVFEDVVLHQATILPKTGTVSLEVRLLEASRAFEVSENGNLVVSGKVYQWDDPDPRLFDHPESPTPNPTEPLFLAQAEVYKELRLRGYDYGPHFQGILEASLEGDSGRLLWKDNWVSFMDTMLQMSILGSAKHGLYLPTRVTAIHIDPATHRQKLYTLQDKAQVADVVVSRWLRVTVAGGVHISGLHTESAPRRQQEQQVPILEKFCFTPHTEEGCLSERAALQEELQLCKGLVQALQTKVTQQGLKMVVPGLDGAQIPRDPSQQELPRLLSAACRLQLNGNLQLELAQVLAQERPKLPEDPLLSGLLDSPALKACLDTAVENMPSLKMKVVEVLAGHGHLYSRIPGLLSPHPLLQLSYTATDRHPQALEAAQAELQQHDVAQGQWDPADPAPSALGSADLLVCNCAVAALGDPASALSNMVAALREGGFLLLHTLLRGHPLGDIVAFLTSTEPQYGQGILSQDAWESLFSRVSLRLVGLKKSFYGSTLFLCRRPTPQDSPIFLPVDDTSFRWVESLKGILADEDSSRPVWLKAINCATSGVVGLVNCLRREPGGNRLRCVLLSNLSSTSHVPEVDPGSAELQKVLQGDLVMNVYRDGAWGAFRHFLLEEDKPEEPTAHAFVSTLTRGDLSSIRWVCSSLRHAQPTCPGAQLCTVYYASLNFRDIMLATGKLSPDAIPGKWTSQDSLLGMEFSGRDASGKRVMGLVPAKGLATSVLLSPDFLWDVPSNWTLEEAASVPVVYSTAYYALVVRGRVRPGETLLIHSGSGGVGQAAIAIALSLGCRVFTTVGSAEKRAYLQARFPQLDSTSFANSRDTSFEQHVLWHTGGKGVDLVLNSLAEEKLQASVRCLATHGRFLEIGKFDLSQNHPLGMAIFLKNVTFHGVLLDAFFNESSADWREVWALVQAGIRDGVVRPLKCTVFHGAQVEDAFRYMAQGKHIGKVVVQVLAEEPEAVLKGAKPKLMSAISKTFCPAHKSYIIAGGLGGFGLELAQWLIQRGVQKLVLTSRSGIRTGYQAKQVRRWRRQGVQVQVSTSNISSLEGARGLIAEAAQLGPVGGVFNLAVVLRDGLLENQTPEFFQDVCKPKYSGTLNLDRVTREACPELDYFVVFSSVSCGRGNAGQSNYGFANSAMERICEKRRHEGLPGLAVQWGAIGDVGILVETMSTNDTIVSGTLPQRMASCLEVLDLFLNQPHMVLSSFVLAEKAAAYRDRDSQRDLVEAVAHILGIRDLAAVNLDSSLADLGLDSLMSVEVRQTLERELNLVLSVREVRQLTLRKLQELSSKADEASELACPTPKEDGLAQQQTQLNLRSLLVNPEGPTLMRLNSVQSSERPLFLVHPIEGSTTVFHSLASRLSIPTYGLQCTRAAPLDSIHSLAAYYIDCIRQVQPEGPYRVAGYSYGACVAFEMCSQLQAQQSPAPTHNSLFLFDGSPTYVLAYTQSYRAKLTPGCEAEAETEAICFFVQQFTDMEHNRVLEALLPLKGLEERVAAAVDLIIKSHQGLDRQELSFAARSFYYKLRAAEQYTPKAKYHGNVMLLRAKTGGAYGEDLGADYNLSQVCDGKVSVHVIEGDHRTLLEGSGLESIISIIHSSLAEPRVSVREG
aDG glyco act: alpha-DG glycosylation activation; Pro5-aDG cells, alpha-DG glycosylation AlphaScreen (IIH6); 0% Pro5, 100% B10-LARGE cell signal; activation, % at 10 µM; 0.22% of 360,000 active; AID 624168;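 active = activation of at least 8% versus controls, or a plate z-score of at least 8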;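 also: Pro5 are CHO cells carrying HIG-tagged alpha-DG that lacks glycosylation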
Starred values were filed as active, the others as inactive; · = no result shown; + = active, no number.

SMILES	Cardio protect	SUMO Mot1 rescue	MPTP inh	Yeast superoxide	FAS TE block	aDG glyco act
O=[N+]([O-])c1cc(/C=N/O)ccc1Oc1ccccc1Cl	0	266*	3	132	-16	0
COc1ccccc1N1CCN(C(=O)CN(C)S(=O)(=O)c2ccc(C)cc2)CC1	-4	·	-2	·	0	0
COc1cc(/C=N/Nc2ccc(C(F)(F)F)cn2)ccc1O	-2	+	1	110	11	0
Cc1cc(OCC(=O)C(C)(C)C)c2c(-c3ccccc3)cc(=O)oc2c1	2	297*	0	90	16	0
Cc1onc(-c2ccccc2)c1C(=O)NCCSCc1ccco1	0	-1	1	82	2	0
COc1cccc(C(=O)Nc2nnc(-c3ccc(Cl)cc3)o2)c1	67*	35	-23	126	4	0
CCOc1ccc(-n2c(O)c(/C=N/NC(=O)C3COc4ccccc4O3)c3ccccc3c2=O)cc1 (configuration not stated)	56*	48	4	112	4	0
Oc1cc(O)cc(/C=C/c2ccc(O)c(O)c2)c1	7	-19	3	93	1	0
O=C(N/N=C/c1ccccc1)c1ccc(CN2C(=O)c3cccc4cccc2c34)cc1	6	2	-1	91	-2	0
C=CCc1cccc(/C=N/NC(=O)CNc2ccccc2OC)c1O	63*	-26	40	111	25	0
O=C(Cc1ccc(Cl)cc1)Nc1cc(Cl)ccn1	-3	26	2	123	13	0
CCOc1cccc(-c2c(C(=O)N/N=C/c3ccoc3)nnn2-c2nonc2N)c1	2	-22	1	109	-1	0
CC1Cc2ccccc2N1C(=O)Cn1nc(C(=O)O)c2ccccc2c1=O (configuration not stated)	53*	·	0	95	-1	0
COc1ccc(N2C(=O)C(Cl)=C(Oc3cccc(OC)c3)C2=O)cc1	-28	7	1	98	52*	0
CC(C)Cn1c(N)c(C(=O)COC(=O)CCc2nc3ccccc3c(=O)[nH]2)c(=O)n(C)c1=O	54*	-9	0	81	-7	0
O=C(C1CCN(S(=O)(=O)c2cnc[nH]2)CC1)N(CCc1ccccc1)Cc1ccccc1	21	417*	-2	94	-18	0
COc1ccc(-c2cc3nc(C)cc(C)n3n2)cc1	-7	-5	10	107	-3	1
CCCCOc1ccc(C(=O)N/C(=C\c2ccc(OC)cc2)C(=O)OCc2ccco2)cc1	57*	60	-1	92	17	0
CNC1=C(N(C(C)=O)c2ccc(Br)cc2)C(=O)c2ccccc2C1=O	-13	-8	2	138	-7	8.7*
Cc1ccc(S(=O)(=O)N2CCN(C(=O)c3ccccc3)C2C(C)C)cc1 (configuration not stated)	14	279*	0	100	-3	0
Cc1nc2ccc(S(=O)(=O)NC(C(=O)NCc3ccco3)C(C)C)cc2s1 (configuration not stated)	-2	357*	0	102	-3	0
O=C(CCN1C(=O)/C(=C/c2ccc(F)cc2)SC1=S)NNC(=O)c1cccnc1	-12	-9	38	95	-3	0
Cc1ccc(S(=O)(=O)CCC(=O)OC(C)C(=O)N2CCc3ccccc32)cc1 (configuration not stated)	-4	17	-1	96	6	0
COc1ccc(-c2nc(C#N)c(N3CCCCCC3)o2)cc1OC	0	348*	-1	101	16	0
CCc1ccc(C(=O)NNc2ccc(F)cc2)cc1	2	319*	-1	95	-1	0
CCN1CCN(c2ccc(S(=O)(=O)N3CCCCC3)cc2NC(=O)/C=C/c2ccc([N+](=O)[O-])cc2)CC1	-18	20	-1	104	28	0
